FadD28 binding: blocks FadD28 binding to the bisubstrate probe | fluorescence polarization | inhibition, % at 12.5 µM | actives 0.22% (n = 360,000) | AID 588549; in the data active = inhibition above about 8.5%, passing the limit was not always enough
Rv3671c inh: inhibitors of M. tuberculosis serine protease Rv3671c. actives 0.048% (n = 320,000). AID 2606. P9WHR9. inhibition, % at 5.96 µM; in the data active = inhibition above about 38%;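 note: extracellular domain of Rv3671c used as enzyme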
Target sequence (P9WHR9 whole entry, looked up, the tested form may be a part): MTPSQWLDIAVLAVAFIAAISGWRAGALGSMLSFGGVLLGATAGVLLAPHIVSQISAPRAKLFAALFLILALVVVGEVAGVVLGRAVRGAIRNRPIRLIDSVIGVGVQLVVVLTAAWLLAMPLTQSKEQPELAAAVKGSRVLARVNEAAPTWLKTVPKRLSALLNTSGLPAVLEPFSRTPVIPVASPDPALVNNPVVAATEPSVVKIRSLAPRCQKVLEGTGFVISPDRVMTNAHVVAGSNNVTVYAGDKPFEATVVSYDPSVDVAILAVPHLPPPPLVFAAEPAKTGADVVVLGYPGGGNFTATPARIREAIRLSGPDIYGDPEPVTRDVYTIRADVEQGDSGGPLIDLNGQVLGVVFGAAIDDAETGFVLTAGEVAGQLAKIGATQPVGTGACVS
Mtb UGM inh: inhibitors of M. tuberculosis UDP-galactopyranose mutase; AID 504406; purified UGM, fluorescence polarization probe displacement; P9WIQ1; actives 0.06% (n = 320,000); inhibition, % at 10 µM; in the data active = inhibition above about 10%, passing the limit was not always enough
FBA Mtb inh: inhibits M. tuberculosis FBA enzyme | P9WQA3 | purified M. tuberculosis FBA, fluorescence read-out | actives 2.3% (n = 360,000) | inhibition, % at 1 µM; in the data active = inhibition above about 27%
Mtb bLac sens: beta-lactam sensitization of Mtb H37Rv | inhibition, % at 25 µM | M. tuberculosis H37Rv growth with meropenem, percent inhibition | actives 0.27% (n = 330,000) | AID 434955; call rule not given here;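 note: growth measured after seven days incubation then overnight dye step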
GDH-TPI counter: counter-screen for M. tuberculosis FBA inhibitors: GDH-TPI coupled enzymes | GDH-TPI coupled enzyme counterscreen, NADH absorbance | inhibition, % at 4.8 µM | actives 1.2% (n = 360,000); in the data active = inhibition above about 30%
Of the large screens only hits and unclear results are named; the others gave an inactive call. A selection: hits, their analogues and other compounds. The true share with any hit is near 3.7%.

O=C(N/N=C\c1ccc(S(=O)(=O)O)o1)c1ccc2c(c1)OCO2	GDH-TPI counter 41
CN(C)CCCNc1c2ccccc2nc2ccccc12	FBA Mtb inh 177
CC(=O)Nc1ccc(NC(=O)CSc2nnc(N)n2-c2ccccc2)cc1	none (no result: Rv3671c inh, Mtb UGM inh, Mtb bLac sens)
CCCc1cc(=O)[nH]c2nnc(SCC(=O)NC3CCCC3)n12	none
Clc1ccc2c(N/N=C/c3cccnc3)ccnc2c1	none
COc1cc(/C=N/NC(=O)c2ccc(NC(=O)C3CCCCC3)cc2)ccc1O	GDH-TPI counter 35 (no result: Rv3671c inh)
CSCc1ccc(C(=O)N2CCCC(Nc3ccc(F)cc3)C2)o1 (stereo not drawn)	none
O=c1[nH]ncc(N/N=C\c2cccnc2)c1Cl	GDH-TPI counter 43
CCCNC1(C(N)=O)CCN(Cc2ccccc2)CC1	none (no result: Rv3671c inh, Mtb UGM inh, Mtb bLac sens)
CCC1OC23CCCCC2C(C#N)(C(=N)O3)C1(C#N)C#N (stereo not drawn)	FBA Mtb inh 58
CCCN(CCC)Cc1c(C(=O)N/N=C/c2ccc(C)o2)nnn1-c1nonc1N	none
Cc1ccnc(NC(=O)CNC(=O)c2cccs2)c1	none
CC1=C(C(=O)N2CCOCC2)CC(CC(=O)NCC2CCCCC2)C(=O)N1Cc1ccccc1 (stereo not drawn)	none (no result: Rv3671c inh, Mtb UGM inh, Mtb bLac sens)
COc1cc(/C=C/c2ccc3c([N+](=O)[O-])cccc3n2)ccc1OCC(=O)O	GDH-TPI counter 38.8
COc1ccc2c(c1)C(c1ccc([N+](=O)[O-])cc1)=NNC(c1ccco1)=N2	GDH-TPI counter 33
CC1(c2ccc(Cl)cc2)NC(=O)N(CC(=O)N2CCN(C(=O)c3cccs3)CC2)C1=O (stereo not drawn)	none (no result: Rv3671c inh, Mtb UGM inh, Mtb bLac sens)
O=S(=O)(Nc1nc2ccccc2nc1N1CCc2ccccc2C1)c1ccc(Br)cc1	FBA Mtb inh 126
Oc1ccc(/C=N/Nc2nccnc2Cl)cc1	none
C=CCn1cc(CN2CCC(C(=O)Nc3ccc(Oc4cccnc4)cc3)CC2)c(C)n1	FadD28 binding 16
COc1ccc(N2CCN(S(=O)(=O)c3c(C)noc3/C=C/N(C)C)CC2)cc1	GDH-TPI counter 39.9
COc1ccc2[nH]c3c(c2c1)CC(C)NC3=O (stereo not drawn)	FBA Mtb inh 121.4 (no result: Rv3671c inh)
Cc1cc(O)c2c(c1)C(=O)C13C(=C2O)C(=O)[C@H]2[C@@H](O)[C@@H]1[C@H]1[C@H](O)[C@@H]3C(=O)C3=C(O)c4c(O)cc(C)cc4C(=O)C312 (stereo partly drawn)	GDH-TPI counter 38.2
Nc1nc2ccccc2n1C(=O)c1cccs1	GDH-TPI counter 61 (no result: Mtb bLac sens)
O=C(NC1CCN(S(=O)(=O)c2ccccc2)CC1)c1cccc(F)c1	none
Cc1ccc(C(=O)c2nccn2C)cc1C	none
CC(Oc1ccc(F)cc1)C(=O)Nc1cc(S(=O)(=O)N2CCOCC2)ccc1N1CCCCC1 (stereo not drawn)	none
COc1ccc(C2=NN(c3ccc(C(=O)O)cc3)C(c3ccc(OC)c(OC)c3)C2)cc1 (stereo not drawn)	FadD28 binding 37, FBA Mtb inh active, GDH-TPI counter 35
CC1=NN(c2ccccc2)C(=O)/C1=C\c1c(C)[nH]n(-c2ccccc2)c1=O	none
Cc1ccsc1/C=N\NC(=O)c1ccc2c(c1)OCO2	GDH-TPI counter 40
CN(C(=O)c1ccc(NC(=O)Cc2cccc(NC(=O)C3CCN(C(=O)CCc4ccccc4)CC3)c2)cc1)C1CCCC1	none
COc1cc(OC)cc(-c2c(C#Cc3ccsc3)c3cc(-c4ccc5cc[nH]c5c4)ccc3n2C)c1	GDH-TPI counter 32.8
COc1cc(OC)cc(-c2nnc(SCC(=O)N3CCCC3)o2)c1	FBA Mtb inh 118
COc1ccc(C2C=C(c3ccc(C)cc3)Nc3ncnn32)cc1 (stereo not drawn)	FBA Mtb inh active (no result: Rv3671c inh, Mtb UGM inh, Mtb bLac sens)
CN(c1ccccc1)c1ccc(/C=C(/CCC(=O)O)c2nc3ccccc3s2)cc1[N+](=O)[O-]	FadD28 binding 19.3, GDH-TPI counter 31.7 (no result: Rv3671c inh, Mtb UGM inh, Mtb bLac sens)
Cc1oc2c(CN3CCCC(C)C3)c(O)ccc2c(=O)c1-c1ccccc1 (stereo not drawn)	FBA Mtb inh 136, Mtb bLac sens inconclusive
Cc1cc(=O)oc2c3c(cc(OCC(=O)Nc4cccnc4)c12)OC(C)(C)CC3	none
O=C(/C=C/c1ccc(Cl)cc1)NC(=S)Nc1ccccc1C(=O)O	GDH-TPI counter 38
CCC(=O)Nc1ccc(-c2nnc(-c3ccccc3)o2)cc1	FBA Mtb inh active
COc1ccc(-c2cc(C(=O)N/N=C/c3sccc3C)c3ccccc3n2)c(OC)c1	GDH-TPI counter 34

Screening data: PubChem BioAssay, several laboratories
